Assay outcomes from PubChem.
Hsp90 block: displaces geldanamycin probe from tumor Hsp90. P07900. inhibition, % at 30 µM. NCI-N417 lysate Hsp90, Cy3B-geldanamycin FP displacement. 0.35% of 64,000 active;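 active means inhibition above 50%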;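 further: 0% = tracer plus lysate wells and 100% = tracer alone without lysate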
ROCK2 blocker: inhibitors of human Rho kinase 2 | O75116 | purified ROCK2, Kinase-Glo ATP depletion luminescence | inhibition, % at 6 µM | 0.35% of 60,000 active | AID 604;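 active means inhibition above the screen-wide mean inhibition plus 3 SD, cut at about 18% in these data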;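 further: plate controls were DMSO wells for no effect and Y-27632 control wells after no-enzyme background subtraction for full effect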
PKA inh: PKA (human) kinase inhibition. 0.1% of 65,000 active. P17612. PKA Kemptide phosphorylation, Kinase-Glo ATP luminescence. inhibition, % at 6 µM;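 active means inhibition above the screen-wide mean inhibition plus 3 SD, cut at about 21% in these data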
JNK3 inh: blocks human JNK3 kinase activity. P53779. purified JNK3 kinase activity, HTS. inhibition, % at 8 µM. 0.61% of 60,000 active. AID 746; in the data active means inhibition above about 17%;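 further: 0% = DMSO and 100% = reference inhibitor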
Jurkat viability: cytotoxicity toward Jurkat cells | Jurkat E6.1 viability, ATP luminescence, 48 h | inhibition, % at 4 µM | 1.2% of 56,000 active | AID 463;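 active means inhibition above the mean inhibition of all tested compounds plus 3 SD, cut at about 28% in these data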
* = called active by the depositor; x = not tested or not shown. Shown are actives, neighbours in structure and some others; about 1.9% of the full set was active somewhere.

SMILES	Hsp90 block	ROCK2 blocker	PKA inh	JNK3 inh	Jurkat viability
Cc1nn(-c2ccccn2)c(C)c1Oc1ccccc1O	-2.1	4.7	-0.7	-0.2	-0.8
CC(=O)Nc1ccc(S(=O)(=O)N2CCC(n3cnc4cc(F)ccc43)CC2)cc1	-1.7	2.8	0.7	23.4*	9.3
O=C(O)CCC/C=C\C[C@@H]1[C@@H](/C=C/[C@H](O)C2Cc3ccccc3C2)[C@@H](F)C[C@@H]1O	0.4	x	x	x	x
COC(=O)c1c(C#N)c(N)nc2c1CCCC2	0.9	3.9	2.4	19.0*	-7.1
CN1Cc2cc(C(=O)c3cc(Cl)cc(CSc4ncccn4)c3O)cnc2NC1=O	-21.1	4.7	8.0	1.7	98.0*
COC(=O)c1sc2nc(-c3ccco3)ccc2c1N	-7.1	2.7	6.1	2.5	-9.3
Cc1[nH]nc2c1C(c1ccc(F)cc1)C(C#N)=C(N)O2 (stereo not given)	-3.0	3.1	1.6	-3.4	-2.4
O=c1ccc2c(OCCCCc3ccccc3)c3ccoc3cc2o1	-3.0	x	x	x	x
O=c1cc(O)cc(/C=C/c2ccc(O)c(O)c2)o1	83.1*	x	x	x	x
NC(=O)c1cc(Br)cc2c3c([nH]c12)CCCC3	-4.2	-1.4	-2.4	54.9*	9.4
c1ccc2c3c([nH]c2c1)-c1[nH]ncc1CC3	1.0	3.2	-3.9	54.4*	2.9
COC(=O)C1=C(N)N(c2ccc(F)cc2)C2=C(C(=O)CCC2)C1c1ccc2c(c1)OCO2 (stereo not given)	x	x	2.6	x	x
CC(=O)c1cccc(NC(=O)CSc2nnc(-c3ccc(S(=O)(=O)N4CCCC4)cc3)o2)c1	60.7*	-1.9	3.3	5.5	2.0
COC(=O)c1sc2cnccc2c1N	-0.4	42.4*	16.6	2.6	-5.0
Cc1nn(-c2nc3ccccc3s2)c(C)c1Oc1ccccc1O	-0.5	7.4	15.5	4.6	28.3*
Cc1cc(C)n2nc(SCC(=O)c3cc(C)n(-c4cc(C)on4)c3C)nc2n1	-8.2	-3.4	5.3	4.9	33.2*
CC(=O)Nc1ccc(S(=O)(=O)N2CCCN(S(=O)(=O)c3ccc(NC(C)=O)cc3)CC2)cc1	-1.3	5.6	12.2	5.7	-0.5
CCSCCOC(=O)C1=C(C)NC(=O)NC1c1ccccc1 (stereo not given)	87.8*	4.5	1.5	1.2	-0.5
Cc1c(C(=O)Nc2ccc3oc(-c4cccnc4)nc3c2)oc2ccccc12	-3.6	19.9*	-1.0	2.0	3.3
COC(=O)C1=C(C)N(c2ccc(C(=O)OC)cc2)C(=O)C1	-9.3	-2.6	2.2	2.1	-2.2
COc1ccc(C(O)c2nc3ccccc3n2C)cc1OC (stereo not given)	-2.7	3.7	8.0	4.3	53.8*
Oc1ccc(/C=C/c2cc(O)cc(O)c2)cc1	8.5	8.3	1.9	-3.6	x
NC/C=C\C(=O)O	0.4	x	x	x	x
CCn1c(C(=O)NCc2cccnc2)cc2sc(Cl)cc21	0.7	-4.2	16.7	-1.1	1.2
O=C(Cn1c(=O)sc2ccccc21)NCCOc1ccccc1F	-1.4	x	0.6	x	x
SMILES	Hsp90 block	ROCK2 blocker	PKA inh	JNK3 inh	Jurkat viability
C[C@H](Cc1ccccc1)Nc1ncnc2c1ncn2[C@@H]1O[C@H](CO)[C@H](O)C1O (stereo not given in full)	1.6	x	x	x	x
Clc1ccc2[nH]c3c(c2c1)CCc1cn[nH]c1-3	2.8	3.7	8.8	85.0*	2.8
N#C/C(=C\c1ccc(O)c(O)c1)C(=O)NCCCc1ccccc1	68.5*	-2.9	-0.8	4.9	x
CCOC(=O)c1cnc2c(cnn2CC)c1NN=C(C)C	-0.5	x	x	x	x
Cc1nc2sccn2c1-c1csc(NCc2ccccc2)n1	-0.6	4.8	6.1	-9.2	66.9*
NC(=O)c1c(-c2cccs2)csc1N	10.0	20.9*	16.4	4.2	-7.8
N#CCSc1nnc(-c2ccccc2O)n1CCc1ccccc1	-1.6	5.1	7.7	3.1	-3.4
Cc1ccc(C)c(-c2nnc(OCC(=O)Nc3cc(C)on3)c3ccccc23)c1	0.5	3.0	9.0	0.6	1.3
N#CCCC12CCCCC1=Nc1ccccc12 (stereo not given)	-7.7	3.7	7.3	19.0*	-1.6
COc1ccc(-c2nc(-c3ccc(Br)o3)no2)cc1OC	-2.0	-8.6	3.7	7.8	-7.3
Cc1cc2c(cc1Cl)N(C(=O)Nc1ccnc3ccccc13)CC2	-1.2	x	x	x	x
CC(=O)OCCOc1nc(N(C)C)nc(N(C)C)n1	0.9	-0.8	-1.7	-1.9	-1.9
CC1CCCCN1Cc1nc2c(c(=O)n(C)c(=O)n2C)n1Cc1cccc2ccccc12 (stereo not given)	-0.1	1.5	1.8	0.8	-4.7
c1ccc2[nH]c(SCc3ccc(-c4nnco4)cc3)nc2c1	93.5*	-1.3	-2.6	-1.0	5.3
COc1ccc(-c2nnc3sc(-c4c(OC)cccc4OC)nn23)cc1	-4.9	2.9	4.6	4.1	x
Cc1cc(Cl)ccc1OCCCC(=O)NO	-1.1	6.1	6.3	7.2	93.3*
O=C(NC1CCCC1)C1CCCN1C(=O)Nc1ccc(Cl)cc1 (stereo not given)	3.8	3.2	6.7	2.4	-2.4
Nc1nc2c(nc(Br)n2C2OC3COP(=O)(O)O[C@@H]3C2O)c(=O)[nH]1 (stereo not given in full)	-1.3	x	x	x	x
CCOc1ccccc1NC(=O)CCN1CCN(S(=O)(=O)c2ccc(Br)cc2)CC1	-1.4	5.9	6.7	-0.8	-0.1
Cn1ncc2c(Nc3ccc(-c4ccccc4)cc3)ncnc21	0.4	-3.6	-2.4	-5.3	34.9*
COC(=O)C1=C(C)N(c2cccc3ccccc23)C(=O)C1	50.7*	7.5	5.7	-3.0	-3.2
Cc1nn(C)c(C)c1CNC(=O)c1nn2c(c1Cl)NC(c1cccs1)CC2C(F)(F)F (stereo not given)	1.6	-1.2	-4.0	2.1	40.6*
N#C/C(=C\c1ccc(O)c(O)c1)C(=O)c1ccc(O)c(O)c1	87.1*	x	x	x	x
CC1(C)CC2(CCO1)CNC(=O)O2 (stereo not given)	-4.4	1.7	6.2	1.9	-5.3
CC(=O)c1cn(CC(=O)NCC2CCCO2)c2ccccc12 (stereo not given)	-7.1	3.5	-0.6	4.6	-2.3
SMILES	Hsp90 block	ROCK2 blocker	PKA inh	JNK3 inh	Jurkat viability
O=C(Nc1cccnc1)c1ccc2snnc2c1	-4.2	5.6	6.9	2.1	3.8
CCN(CC)c1ccc(-c2nn3c(-c4ccccc4OC)nnc3s2)cc1	-1.0	2.4	5.6	5.2	99.3*
N#C/C(=C\c1ccc(O)c(O)c1)S(=O)(=O)c1ccccc1	42.1	9.0	8.9	4.0	16.9
Cc1nc(NC(C)c2ccccc2)c2oc3ccccc3c2n1 (stereo not given)	-0.5	-1.5	1.4	-2.3	29.7*
Cc1c(C(=O)O)c(-c2ccccc2)nn1-c1ccccc1	-3.6	1.2	-4.5	0.7	-0.9
COc1cc(N)c2nccc(Cl)c2c1	12.9	x	x	x	x
Cc1c(C(=O)OCC2CCCO2)[nH]c2c1C(=O)CC(c1ccc(N(C)C)cc1)C2 (stereo not given)	-0.8	3.3	2.9	2.0	1.6
